# About 31,000 (8.9%) of roughly 350,000 compounds were called active. Entries that show only a call come without a potency. About 15% were inconclusive and are not listed. Calls follow the shape of the dose curve; as a rule, active = well fitted inhibition curve with a large enough effect; inconclusive = small, poorly fitted or top-dose-only effect; inactive = no such curve, though single readings can be large or run the other way. The sample as a whole holds a higher share of actives than the screen did.
# Biological target: Histone-lysine N-methyltransferase EHMT2 (Homo sapiens) (UniProt Q96KQ7)
# Experiment: qHTS Assay for Inhibitors of Histone Lysine Methyltransferase G9a; also: nearly all actives have a fitted effect of over 75% in size
# Details: G9a H3K9 monomethylation, AlphaScreen, 2 h; series mostly up to 59 µM
# Outline: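 Quantitative HTS format: methyltransferase activity on a biotin-tagged H3K9 peptide is measured by AlphaScreen, using a rabbit anti-monomethyl-H3K9 antibody with streptavidin donor and anti-IgG acceptor beads. Final levels are 20 nM enzyme, 500 nM peptide, 20 uM SAM; 2 h RT.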
# Potency is read from the fitted curve at half-maximal effect.
# Histone-lysine N-methyltransferase EHMT2 (Homo sapiens), sequence (Q96KQ7 913-1193 limits assumed): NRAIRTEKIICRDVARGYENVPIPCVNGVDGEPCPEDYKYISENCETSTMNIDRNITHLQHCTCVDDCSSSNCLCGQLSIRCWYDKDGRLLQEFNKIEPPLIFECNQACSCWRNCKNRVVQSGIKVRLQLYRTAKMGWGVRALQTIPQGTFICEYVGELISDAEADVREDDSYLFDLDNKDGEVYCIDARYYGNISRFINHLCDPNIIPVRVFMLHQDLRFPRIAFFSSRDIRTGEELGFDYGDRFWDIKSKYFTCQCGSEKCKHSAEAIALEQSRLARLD
Compound,Potency,"activity, negative = inhibition"
COc1cc(C(=O)Nc2ccc(OCc3cc(=O)n4cc(C)sc4n3)cc2)cc(OC)c1OC,inactive,–
CCOCCCNCc1ccc(OCc2ccc(F)cc2)c(OC)c1,7.08 µM (active),–
CC(=O)Nc1ccc(S(=O)(=O)N2CCN(c3ccc([N+](=O)[O-])c(NCCN4CCOCC4)c3)CC2)cc1,70.8 µM (active),–
CCN(CC)CC(=O)c1c[nH]c2ccc(OC)cc12,inactive,–
O=C(CN1CCSCC1)N/N=C/c1ccc(F)cc1,8.91 µM (active),–
CCN(CC)CCNS(=O)(=O)c1ccc(/C=C/C(=O)O)cc1,39.8 µM (active),–
CCC(=O)N1N=C(c2ccc(OC)cc2)CC1c1cn(-c2ccccc2)nc1-c1cccs1 (stereo not given),inactive,–
O=c1ccnc(Nc2ccc(Cl)cc2)[nH]1,–,1.74% [at 102 µM] (inactive)
Cc1ccn2c(=O)c(NC(=O)c3cccc4ccccc34)c(C)nc2c1,inactive,–
O=C(Nc1ccc(F)cc1)c1ccc(S(=O)(=O)NCc2cccnc2)cc1,inactive,–
CCN(CC)c1ccc2cc(C(N)=O)/c(=N\NC(=O)c3ccncc3)oc2c1,inactive,–
CN(C)c1ccc(-c2nnc(-c3cccnc3)o2)cc1,inactive,–
O=c1onc(-c2c(F)cccc2F)n1-c1ccccc1Cl,–,22.1% [at 102 µM] (inactive)
O=C(c1ccc(OC2CCN(C/C=C/c3ccc(F)cc3)CC2)cc1)N1CCCCC1,–,4.87% [at 102 µM] (inactive)
CCC(=O)Nc1cccc(C(=O)OCc2cc(=O)n3nc(CC)sc3n2)c1,–,-1.91% [at 12.7 µM] (inactive)
COc1ccc(S(=O)(=O)NC(C)C(=O)Nc2cccc([N+](=O)[O-])c2)cc1 (stereo not given),50.1 µM (active),–
CCOC(=O)c1ccc(N2C(=O)c3[nH]nc(-c4ccccc4)c3C2c2ccc(C(C)C)cc2)cc1 (stereo not given),inactive,–
O=C(CSc1ccc(-c2ccccc2)nn1)NCC1CCCO1 (stereo not given),44.7 µM (active),–
COc1ccc(NC(=O)CN(C)C(=O)c2cccc(S(=O)(=O)N3CCN(c4ccccc4)CC3)c2)cc1,inactive,–
COc1cc(C(=O)N2CCN(C)CC2)cc(OC)c1OC,inactive,–
O=C(Cc1ccccc1)Nc1ccc(C(=O)Nc2ccccc2C(=O)O)cc1,inactive,–
Cc1ccc(CN2CCC(CNC(=O)c3cnn(-c4ccccc4Cl)c3C3CCN(C(=O)OC(C)(C)C)CC3)CC2)cc1,inactive,–

Compound,Potency,"activity, negative = inhibition"
Cc1cc(F)ccc1NC1(c2ccccc2)C(=O)c2ccccc2C1=O,14.1 µM (active),–
O=C(CSCc1ccccc1)Nc1ccccc1,–,2.25% [at 2.33 µM] (inactive)
O=C(NC1CCCCCCC1)c1cccs1,inactive,–
COCCNC(=O)c1ccc2nc(Cc3ccc(OC)c(OC)c3)oc2c1,inactive,–
Cc1ccc(-c2cnc(NCc3ccc(C(C)C)cc3)n2C)cc1,2.82 µM (active),–
COc1ccc2[nH]c(C(=O)N3CCN(C)CC3)c(C)c2c1,inactive,–
CC1CCCN(Cc2c(O)ccc3c(=O)c(Oc4ccc(C(C)(C)C)cc4)c(C(F)(F)F)oc23)C1 (stereo not given),inactive,–
Cc1ccc(C(=O)Nc2ccc(OCc3cc(=O)n4c5c(sc4n3)CCCC5)cc2)cc1,inactive,–
Cn1ccc(=Nc2ccc(NC(=O)c3ccc(N=c4ccn(C)c5ccc([N+](=O)[O-])cc45)cc3)cc2)cc1,15.8 µM (active),–
O=C(N/N=C/c1ccccc1O)C1CCCC1,–,36.3% [at 102 µM] (inactive)
O=C(Nc1ccc(C(F)(F)F)cc1)c1cccc(-n2cnnn2)c1,inactive,–
COc1ccccc1Oc1nc(-c2cccnc2)nc2ccccc12,inactive,–
Cc1ccccc1CNC(=O)c1ccc(NC(=O)N2CCCCc3ccccc32)cc1,inactive,–
Cc1cccc(-n2ncc(C(=O)N3CCc4ccccc4C3)c2C2CCN(C(=O)OC(C)(C)C)CC2)c1,inactive,–
COc1ccc(/C=C/c2noc(-c3ccccc3OC(C)=O)n2)cc1,inactive,–
CCn1c(=O)c(=O)[nH]c2c(=O)oc3ccc(S(=O)(=O)Nc4ccc(OC)cc4)cc3c21,inactive,–
Cc1ccc(CCCOC(=O)C[N+]2(C)CCCC2)cc1,15.8 µM (active),–
CCN(CCCNC(=O)Cn1ncc2c([nH]c3ccccc32)c1=O)c1cccc(C)c1,inactive,–
O=C(Nc1ccc2ccccc2c1)/C(=C/c1cccc(Br)c1)NC(=O)c1ccco1,inactive,–
COc1ccc(CSc2nc(N3CCOCC3)c3c(c2C#N)CC(C)(C)OC3)cc1,inactive,–
CN1C(=O)c2cccc3c(N)ccc(c23)C1=O,–,-11.1% [at 2.33 µM] (inactive)
Cc1ccc(-c2cn3c(n2)sc2cc(C(=O)NCc4cccs4)ccc23)c(C)c1,inactive,–

Compound,Potency,"activity, negative = inhibition"
N#CC1(NC(=O)COC(=O)CSc2ccc(F)cc2)CCCCC1,inactive,–
CCNC(=S)NNC(=O)c1ccc2ncccc2c1,inactive,–
Cc1ccc(/C=N/NC(=S)NC2CCCCC2)o1,50.1 µM (active),–
Cc1nnc(N2CCCC(C(=O)NCCN(C)C)C2)c2nn(-c3ccccc3)c(C)c12 (stereo not given),inactive,–
CCc1nnc(NC(=O)Cc2cccs2)s1,–,5.33% [at 102 µM] (inactive)
COc1ccccc1CNC(=O)C(Cc1ccccc1)NS(=O)(=O)c1ccc2c(c1)oc(=O)n2C (stereo not given),inactive,–
O=C(N/N=C/c1ccc2c(c1)OCO2)C(=O)N1CCCC1,inactive,–
CCOC(=O)c1c(C)[nH]c(C)c1S(=O)(=O)N1CCCC(C(=O)NCc2ccccc2Cl)C1 (stereo not given),inactive,–
O=C(N/N=C\c1cccnc1)c1cc(-c2ccccc2)nc2c(Cl)cccc12,–,8.22% [at 102 µM] (inactive)
CCn1cc(C(=O)NCc2ccccc2)c(=O)c2cc(S(=O)(=O)N3CCCCC3)ccc21,inactive,–
COc1ccc(NC(=O)CN(C)C(=O)CC2CCCCC2)cc1,inactive,–
Cc1c(Cl)cccc1NC(=O)N1CCN(C(=O)c2nsc3ccccc23)CC1,inactive,–
O=S(=O)(NCCS(=O)(=O)N1CCN(c2ccccc2)CC1)c1ccc(F)cc1,inactive,–
CC(=O)N1CCN(CC(c2ccccc2)c2ccccc2)CC1,inactive,–
Cc1cccnc1NC(=O)CSc1nnc(COc2ccc(C(C)C)cc2)n1C,inactive,–
COc1ccc(CCNC(=O)Cn2c(=O)cc(C(F)(F)F)c3c(C)nn(C)c32)c(OC)c1,inactive,–
O=C(N/N=C/c1cccc(Br)c1)c1ccc(N2CCCC2=O)cc1,79.4 µM (active),–
COc1ccc(Nc2oc(-c3ccccc3Cl)nc2C#N)cc1,inactive,–
O=C(N/N=C/c1cccc(OCc2ccccc2)c1)c1ccc(Br)o1,inactive,–
COC(=O)C1=C(C)N(C)C(=O)NC1c1ccc([N+](=O)[O-])o1 (stereo not given),–,-2.67% [at 102 µM] (inactive)
COc1ccc(-c2cc(C(F)(F)F)n3nc(-c4ccccc4)cc3n2)cc1OC,inactive,–

# — PubChem BioAssay AID504332 (National Center for Advancing Translational Sciences (NCATS), 2011)
